Screening data from PubChem.
FMDV inh: antivirals against foot and mouth disease virus; AID 1159524; hit rate 1.2% among 410,000; Potency, µM (titrated, usually from 57.9 µM), most hits filed as inhibitors; FMDV antiviral cell-based qHTS; calls by dose curve; tested in HEK293T cells; further: read-out not given here; nearly all actives have a fitted effect of over 45% in size
MARV entry inh: Marburg virus entry inhibition; Marburg virus pseudotyped entry inhibition, cell reporter; Potency, µM (doses to about 37.8 µM), actives largely listed as inhibitors; hit rate 1.8% among 300,000; calls by dose curve; tested in HEK293 cells
HCV inh: blocks hepatitis C virus; Huh7.5.1 HCVcc-Cre infection, luciferase reporter, 44 h; hit rate 3.4% among 340,000; Potency, µM (doses to about 41.8 µM), most hits filed as inhibitors; AID 651820; active means well fitted inhibition curve with a large enough effect; inconclusive means small, poorly fitted or top-dose-only effect, or another doubt; inactive means no such curve, though single readings can be large or run the other way
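Luciferase read-out (15 sec integration) after a 15 min room-temperature substrate step quantifies HCVcc-Cre infection. Cells, 1,000 per well, had compound added 4 h post-plating, then virus at ~0.5 moi, and were cultured 44 h.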
SARS PLP yeast: SARS-CoV PLP inhibition in yeast; S. cerevisiae expressing SARS-CoV PLpro, growth rescue; Potency, µM (series often up to 32.9 µM), usual class: activators; hit rate 0.19% among 330,000; AID 485353; calls by dose curve; further: nearly all actives have a fitted effect of over 55% in size
HCMV inh: blocks human cytomegalovirus replication. HFF cells, HCMV-luciferase reporter, 72 h; active compounds read low. activity change, negative = inhibition, % at 57.5 µM. hit rate 4.5% among 410,000; in the data active means activity change below about -60%; inconclusive means no clear call, values can overlap the other calls; inactive means above about -39%
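Compounds were evaluated in HFFs infected with an HCMV luciferase reporter virus (MOI 1 PFU/cell). Luciferase in lysates collected 72 h post infection served as the replication measure.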
Lassa entry inh: inhibitors of Lassa virus binding or cell entry | Lassa virus pseudotype entry inhibition, cell reporter | Potency, µM (top dose mostly 37.9 µM), actives largely listed as inhibitors | hit rate 1.2% among 300,000 | AID 540256; calls by dose curve; tested in HEK293 cells; further: nearly all actives have a fitted effect of over 50% in size
A number is an active result; ! = repeats disagree. This is a sample that favours compounds with a hit; in the whole collection about 8% have one here.

How did Cc1nonc1CC(=O)N1CCCC(C(=O)c2ccc(Cl)cc2)C1 (stereo not drawn) do in these assays?
FMDV inh: inactive; HCV inh: inactive; SARS PLP yeast: inactive; HCMV inh: inactive

How did Cc1cccc(OCC(=O)Nc2ccc(N3CCN(C(=O)c4ccco4)CC3)cc2)c1 do in these assays?
FMDV inh: 15.8µM; MARV entry inh: inconclusive; HCV inh: inconclusive; SARS PLP yeast: inactive; HCMV inh: -68.3; Lassa entry inh: inconclusive

What do the screens show for `CC=COC(=O)N[C@@H](c1ccccc1)[C@]1(C(C)=O)CCOC1=O`?
MARV entry inh: inactive

Results for NC(=O)C1CCN(c2nc(-c3ccccc3Br)cs2)CC1 ?
FMDV inh: inactive; SARS PLP yeast: inactive; HCMV inh: -73.7

How did Cc1ccc(C(=O)C2CCN(S(=O)(=O)c3ccc(C(=O)O)cc3)CC2)cc1 do in these assays?
FMDV inh: inactive; MARV entry inh: inactive; HCV inh: inactive; SARS PLP yeast: inactive; HCMV inh: inactive; Lassa entry inh: inactive

Results for CC(C)C(=O)N=C1SC2CS(=O)(=O)CC2N1Cc1ccccc1 (stereo not drawn) ?
FMDV inh: inactive; MARV entry inh: inactive; HCV inh: inactive; SARS PLP yeast: inactive; HCMV inh: inactive; Lassa entry inh: inactive

Results for Cc1cccc(C)c1N1C(=O)[C@@H]2[C@H](ON(c3ccccc3)[C@H]2c2ccncc2)C1=O ?
MARV entry inh: inactive

Results for CN1C(=O)CSc2ccc(NC(=O)NCc3cccnc3)cc21 ?
MARV entry inh: inactive; HCV inh: inconclusive; SARS PLP yeast: inactive; HCMV inh: -60.9; Lassa entry inh: inactive

How did O=C(NCCc1nnc2n1CCN(Cc1ccc(F)cc1)CC2)c1ccco1 do in these assays?
FMDV inh: inactive

How did O=C(N/N=C\c1cn(-c2ccccc2)nc1-c1ccccc1)c1ccc2c(c1)OCO2 do in these assays?
FMDV inh: inactive; MARV entry inh: inconclusive; HCV inh: 12.6µM; SARS PLP yeast: inactive; HCMV inh: inactive; Lassa entry inh: inactive

What do the screens show for `Cn1c(=O)c(C(=O)c2ccccc2)nc2ccccc21`?
FMDV inh: inactive; MARV entry inh: inactive; HCV inh: inactive; SARS PLP yeast: inactive; HCMV inh: inactive; Lassa entry inh: inactive

Results for Cc1nc(C)c(C(=O)NCCC(c2ccccc2)c2ccccc2)o1 ?
FMDV inh: inconclusive; MARV entry inh: inactive; HCV inh: 10µM; SARS PLP yeast: inactive; HCMV inh: inconclusive; Lassa entry inh: inconclusive

What do the screens show for `CCNC(=O)N[C@H]1CC[C@@]23CCCN2C(=O)CCC[C@H]3[C@H]1C`?
HCMV inh: inactive

Results for c1ccc(-c2cn3c(n2)-c2ccccc2C3)cc1 ?
FMDV inh: inactive; MARV entry inh: inconclusive; HCV inh: inactive; SARS PLP yeast: inactive; HCMV inh: inactive; Lassa entry inh: 4.47µM

Results for Oc1ccc(C[C@H]2CNC(=S)N2CC2CCCN2C[C@H](Cc2ccccc2)N2C[C@H](Cc3ccc(O)cc3)N(CCc3ccccc3)C2=S)cc1 (stereo partly drawn) ?
FMDV inh: inactive; HCV inh: 2.24µM; HCMV inh: inconclusive

How did Cc1nc(SCC(=O)Nc2ccc(F)cc2)c(C#N)c(C)c1CC(=O)c1ccc(Br)cc1 do in these assays?
FMDV inh: inactive; MARV entry inh: inconclusive; HCV inh: inactive; SARS PLP yeast: inactive; HCMV inh: inactive; Lassa entry inh: 11.2µM

Results for COCc1c(C(=O)NC2CCCCCC2)cnn1-c1nccc(-c2cc(C)sc2C)n1 ?
FMDV inh: inactive

What do the screens show for `CCCc1cc(=O)oc2c3c(cc(OCC(=O)NCc4ccccn4)c12)OC(C)(C)CC3`?
FMDV inh: inactive; HCV inh: 10µM; SARS PLP yeast: inactive; HCMV inh: inconclusive

How did O=C(N/N=C/c1cc([N+](=O)[O-])ccc1O)c1cccc2cc[nH]c12 do in these assays?
FMDV inh: inactive; HCV inh: inconclusive; SARS PLP yeast: inactive; HCMV inh: -80.3

Results for Cc1nc(C)c(-c2csc(Nc3ccc(S(N)(=O)=O)cc3)n2)s1 ?
FMDV inh: inactive; MARV entry inh: inconclusive; HCV inh: 11.2µM; SARS PLP yeast: inactive; HCMV inh: inactive; Lassa entry inh: inconclusive

How did Cc1ccc(-c2nnc(Nc3cccc(Br)c3)c3ccccc23)cc1S(=O)(=O)N1CCCCC1 do in these assays?
FMDV inh: inactive; HCMV inh: inactive; Lassa entry inh: inactive

What do the screens show for `Cc1ccc(OCC(=O)Nc2ccc(N3CCN(C(=O)c4ccco4)CC3)cc2)cc1C`?
FMDV inh: 14.1µM; MARV entry inh: inconclusive; HCV inh: inactive; SARS PLP yeast: inactive; HCMV inh: inconclusive; Lassa entry inh: inactive

Results for CC1(C)SC(=S)N(/N=C/c2ccccc2)C1N(O)C(=O)Nc1ccc([N+](=O)[O-])cc1 (stereo not drawn) ?
FMDV inh: inactive; MARV entry inh: 17.8µM; HCV inh: inconclusive; SARS PLP yeast: inactive; HCMV inh: inactive; Lassa entry inh: inactive

What do the screens show for `CCOC(=O)Nc1nnc(-c2cccc(OC)c2)s1`?
FMDV inh: inactive; MARV entry inh: inactive; HCV inh: inactive; SARS PLP yeast: inactive; HCMV inh: -65.5; Lassa entry inh: inactive

What do the screens show for `NC(=O)C[C@H](N)c1cn([C@@H](CC(N)=O)C(=O)N2CCNCC2)nn1`?
FMDV inh: inactive; HCV inh: inactive; SARS PLP yeast: inactive; HCMV inh: -60.1

What do the screens show for `Cc1cccc(CNC(=O)c2cnn(-c3nccc(-c4cc5ccccc5o4)n3)c2C2CC2)n1`?
FMDV inh: inactive

Results for N#C/C(=C\c1c[nH]c2ccccc12)C(N)=O ?
FMDV inh: inactive; HCV inh: inactive; SARS PLP yeast: inactive; HCMV inh: inactive

How did Cc1ccc(C(=O)N2CCN(c3ncnc4c(C)csc34)CC2)cc1 do in these assays?
FMDV inh: inactive; MARV entry inh: inconclusive; HCV inh: inconclusive; SARS PLP yeast: inactive; HCMV inh: inactive; Lassa entry inh: inactive

Results for CCCNC(=O)N1C2=NC(C(=O)OC)=C(C(=O)OC)[C@@H]3Nc4ccccc4[C@]23C[C@H]1C(=O)OC ?
MARV entry inh: inactive; Lassa entry inh: inconclusive

Results for Cc1cccc(CNC(=O)C(C)n2nc(C)c3c(C)n(-c4ccccc4)nc3c2=O)c1 (stereo not drawn) ?
FMDV inh: inactive; MARV entry inh: inactive; HCV inh: 10µM; SARS PLP yeast: inactive; HCMV inh: inactive; Lassa entry inh: inactive

How did O=S(=O)(c1ccc(Cl)cc1)N1CCN(Cc2ccc(O)c3ncccc23)CC1 do in these assays?
FMDV inh: inactive; MARV entry inh: 13µM; HCV inh: inconclusive; SARS PLP yeast: inactive; HCMV inh: -98; Lassa entry inh: inconclusive

Results for Cc1cc(NNC(=O)c2cccc(C(F)(F)F)c2)nc2c1c(C)nn2C ?
FMDV inh: inconclusive; HCV inh: 4.47µM; SARS PLP yeast: inactive; HCMV inh: inconclusive
